C diff growth – inhibitors of Clostridium difficile growth; Clostridium difficile clinical isolate growth, OD600, 24 h; stronger effect = lower value; AID 1259249; growth activity, negative = inhibition, % at 16 µg/mL (by protocol); 86,000 tested, 0.25% active;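 active means mean growth activity at or below -80% and every replicate also at or below -80%; inconclusive means mean at or below -80% but some replicate above -80%; inactive means mean growth activity above -80%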
T cruzi growth-1 – inhibitors of T. cruzi proliferation; T. cruzi beta-gal in NIH3T3, GalScreen luminescence, 90 h; inhibition, % at 8.34 µM; 77,000 tested, 5.9% active; AID 624255;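 active means mean inhibition above about 93%, with at least 55% of replicates each passing it, limit read from the data, passing the limit was not always enough; inconclusive means only one of those two conditions holds; inactive means neither condition holds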
Pf Dd2 inh – inhibitors of Plasmodium falciparum Dd2 growth. P. falciparum Dd2 growth, SYBR Green, 72 h; stronger effect = lower value. activity change, % at 10 µM. 94,000 tested, 2.3% active; in the data active means activity change below about -80%; inconclusive means no clear call, values can overlap the other calls
T cruzi growth-2 – blocks T. cruzi growth in NIH3T3 host cells. T. cruzi beta-gal in NIH3T3, GalScreen luminescence, 90 h. AID 651739. shares compounds with T cruzi growth-1. 5,600 tested, 72% active. inhibition, % at 8.35 µM;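 active means mean replicate inhibition above about 95% and at least 55% of replicates individually reaching it, limit read from the data; inconclusive means only one of the two criteria is met; inactive means neither criterion is met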
T cruzi growth-3 – inhibitors of T. cruzi proliferation | shares compounds with T cruzi growth-1 | T. cruzi beta-gal in NIH3T3, GalScreen luminescence, 90 h | inhibition, % at 2.09 µM | 5,600 tested, 21% active;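 active means mean inhibition above about 95%, with at least 55% of replicates also reaching it, limit read from the data; inconclusive means meets just one of the two conditions; inactive means meets neither condition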
NIH3T3 tox – cytotoxicity in mouse NIH/3T3 fibroblasts. NIH/3T3 viability, CellTiter-Glo ATP luminescence, 90 h. cytotoxicity (signal decrease), % at 8.35 µM. shares compounds with T cruzi growth-1. 5,600 tested, 14% active;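 active means mean signal decrease across replicates above about 35% based on untreated-well scatter, with enough replicates individually passing, limit read from the data; inconclusive means no rule stated though some were filed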
NIH3T3 tox 2 – NIH/3T3 (mouse) viability loss. 5,600 tested, 56% active. NIH/3T3 viability, CellTiter-Glo ATP luminescence, 90 h. inhibition, % at 24.9 µM. shares compounds with T cruzi growth-1;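 active means mean loss of cell viability signal at or above a set limit, and enough replicates individually reaching it; inconclusive means meets only the mean limit or only the replicate share; inactive means meets neither condition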
Of the large screens only hits and unclear results are named; the others gave an inactive call (follow-up assays come after a bar, where shown). This is a sample that favours compounds with a hit; in the whole collection about 6.7% have one here.

COc1ccc(NC(=O)N(C)C[C@@H]2Oc3c(NS(C)(=O)=O)cccc3C(=O)N([C@H](C)CO)C[C@@H]2C)cc1	none
Cc1ccc(-c2ccc3c(c2)O[C@@H](CN(C)C(=O)Nc2ccccc2)[C@@H](C)CN([C@H](C)CO)S3(=O)=O)cc1	none (no result: T cruzi growth-1)
CN(C)C(=O)C[C@@H]1C[C@@H]2c3cc(NC(=O)c4ccc5c(c4)OCO5)ccc3O[C@@H]2[C@@H](CO)O1	none
C[C@H]1CCCCO[C@@H](CN(C)S(=O)(=O)c2ccc(Cl)cc2)[C@@H](C)CN([C@@H](C)CO)C(=O)c2cc(NS(=O)(=O)c3ccc(F)cc3)ccc2O1	T cruzi growth-1 102 | T cruzi growth-2 105 | T cruzi growth-3 110 | NIH3T3 tox inactive | NIH3T3 tox 2 inactive
O=C(Nc1ccccc1)N1CCCCN2[C@H](CO)[C@H](c3ccc(C#Cc4ccccn4)cc3)[C@H]2C1	T cruzi growth-1 104 | T cruzi growth-2 99 | T cruzi growth-3 inactive | NIH3T3 tox inactive | NIH3T3 tox 2 inactive
O=C(CC1CC1)Nc1ccc2c(c1)[C@@H]1C[C@H](CC(=O)N3CCc4ccccc4C3)O[C@H](CO)[C@@H]1O2	none
CCCNC(=O)[C@H]1[C@H](CO)[C@H]2Cn3c(ccc(C4=CCCCC4)c3=O)[C@H]2N1Cc1ccccc1F	T cruzi growth-1 103 | T cruzi growth-2 106 | T cruzi growth-3 inactive | NIH3T3 tox inactive | NIH3T3 tox 2 inconclusive
C[C@@H]1CN([C@H](C)CO)C(=O)c2cccc(NC(=O)CCCCCC(=O)Nc3ccccc3N)c2O[C@@H]1CN(C)CC1CC1	none (no result: T cruzi growth-1)
CN(C)CC(=O)Nc1ccc2c(c1)[C@@H]1C[C@H](CC(=O)N3CCCCC3)O[C@H](CO)[C@@H]1O2	none
COc1ccc(NC(=O)N2CCCCN3[C@H](C2)[C@H](c2ccc(C#Cc4ccccn4)cc2)[C@@H]3CO)cc1	none
CCC(=O)N1CCCCN2[C@H](CO)[C@H](c3ccc(/C=C/c4ccccc4)cc3)[C@H]2C1	T cruzi growth-1 117.3 | T cruzi growth-2 101.9 | T cruzi growth-3 inactive | NIH3T3 tox inactive | NIH3T3 tox 2 105.1
C[C@H](CO)N1C[C@H](C)[C@H](CN(C)S(=O)(=O)c2ccc(F)cc2)OCCCC[C@H](C)Oc2ccc(NC(=O)Nc3ccc(F)cc3)cc2C1=O	T cruzi growth-1 103 | T cruzi growth-2 103 | T cruzi growth-3 inactive | NIH3T3 tox inactive | NIH3T3 tox 2 45
O=C(C[C@@H]1CC[C@H]2[C@@H](COC[C@@H](O)CN2S(=O)(=O)c2ccccc2)O1)Nc1ccccc1	none
C[C@@H]1CN([C@@H](C)CO)C(=O)c2cc(NC(=O)Nc3ccc4c(c3)OCO4)ccc2O[C@@H](C)CCCCO[C@H]1CN(C)Cc1ccc(C(F)(F)F)cc1	none (no result: C diff growth)
c1ccc(CN2C[C@@H]3N[C@H](C2)C3c2ccc(-c3ccccc3)cc2)cc1 (some centres undefined)	none (no result: T cruzi growth-1)
CC(C)NC(=O)Nc1ccc2c(c1)C(=O)N([C@@H](C)CO)C[C@@H](C)[C@@H](CN(C)Cc1ccc3c(c1)OCO3)OCCCC[C@@H](C)O2	none
CC(C)CC#Cc1ccc2c(c1)O[C@@H](CN(C)Cc1cccc(F)c1)[C@@H](C)CN([C@H](C)CO)S2(=O)=O	none
COc1ccc2c3c([nH]c2c1)[C@H](CO)N(C(=O)CN(C)C)CC31CCN(CC2CC2)CC1	none (no result: T cruzi growth-1)
Cc1noc(C)c1S(=O)(=O)Nc1ccc2c(c1)C(=O)N([C@@H](C)CO)C[C@H](C)[C@H](CN(C)S(=O)(=O)c1ccc(Cl)cc1)OCCCC[C@@H](C)O2	none
COc1cccc(S(=O)(=O)N(C)C[C@@H]2Oc3ncc(C#CCC(C)C)cc3C(=O)N([C@@H](C)CO)C[C@@H]2C)c1	none
CN1c2ccc(-c3cccc(F)c3)cc2[C@H]2[C@H](CCN2C(=O)C2CC2)[C@H]1CO	none
CCCNC(=O)N1[C@H](C(=O)N2CCCCC2)[C@@H](CO)[C@@H]2Cn3c(ccc(-c4ccc(F)cc4)c3=O)[C@@H]21	T cruzi growth-1 98 (no result: Pf Dd2 inh) | T cruzi growth-2 inactive | T cruzi growth-3 inactive | NIH3T3 tox inactive | NIH3T3 tox 2 inactive
OC[C@@H]1[C@H](c2ccc(-c3cccc(F)c3)cc2)[C@@H]2CN(Cc3cncnc3)CCCCN12	T cruzi growth-1 123.1 | T cruzi growth-2 102.5 | T cruzi growth-3 inactive | NIH3T3 tox inactive | NIH3T3 tox 2 inactive

Screening results deposited in PubChem by Broad Institute.
